Results as given in the supplement of paper PMC9433436.
± gives the standard deviation of the averaged measurements. In all, about 4,100 sequences were measured (“relative kcat/Km (krel) vs genomic leader AAAGAU”: median about 1.7, highest 2% from about 6.5 on). The sample holds the highest values, similar sequences and a random draw of the others, so the mix is not that of the screen.

Target: T1, E. coli RNase P holoenzyme (M1 P RNA + rnpA protein) (UniProt P0A7Y8)
T1 sequence: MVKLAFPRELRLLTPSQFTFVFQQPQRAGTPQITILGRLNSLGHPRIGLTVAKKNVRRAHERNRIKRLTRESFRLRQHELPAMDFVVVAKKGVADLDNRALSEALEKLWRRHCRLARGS
Assay: relative kcat/Km (krel) vs genomic leader AAAGAU (relative (reference leader = 1)); higher = faster RNase P cleavage
Description: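 HTS-Kin: a pool of ptRNA-Met (21C construct) with all 4096 combinations of 5' leader nucleotides N(-6) to N(-1) was processed in vitro by E. coli RNase P (P RNA + rnpA/C5 protein) under multiple-turnover conditions at 37 C, pH 8, 17.5 mM MgCl2. Residual substrate was Illumina-sequenced at several fractions reacted, and relative kcat/Km (krel) was computed by internal competition kinetics, calibrated to the genomic leader (AAAGAU = 1). The listed hexamer is the varied N(-6)..N(-1) leader (DNA letters), and it sits between a fixed 5' stem-loop flank (GCAUGCACGAAAGUGCGUGCUAUGAA) and the mature tRNA-Met starting GGCUACGUAGCUCAGUUGG. Two technical replicates are averaged.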

[1] = fraction of substrate reacted: ~13-16% (15.68% repeat 1, 13.17% repeat 2)
[2] = fraction of substrate reacted: ~26-29% (28.66% repeat 1, 26.4% repeat 2)
[3] = fraction of substrate reacted: ~9-10% (9.79% repeat 1, 9.1% repeat 2)

Sequence | relative kcat/Km [1] | relative kcat/Km [2] | relative kcat/Km [3]
TGTTCC | 3.08 ± 0.79 | 3.89 ± 1.1 | 2.41 ± 1.7
TCTCAC | 4.45 ± 1.3 | 6.16 ± 2.3 | 3.41 ± 1.3
AAAAGC | – | 0.981 ± 0.48 | –
TCCTAA | 6.12 ± 0.94 | 9.11 ± 3.3 | 5.1 ± 1.9
AGAAAG | 1.14 ± 0.7 | 2.2 ± 0.47 | 1.38 ± 1.3
TCCATA | 4.66 ± 0.32 | 6.71 ± 2.6 | 4.06 ± 1.5
TCATGG | 0.443 ± 0.084 | 0.476 ± 0.47 | 0.253 ± 0.062
GTACAG | – | 1.99 ± 0.4 | –
TTCTTA | 5.9 ± 0.59 | 7.98 ± 3.2 | 4.55 ± 1.2
CACGTA | 2.23 ± 0.31 | 3.56 ± 1.4 | 1.91 ± 1.1
ATCTGT | 1.3 ± 1.2 | 1.76 ± 1.5 | –
TTCTTT | 6.36 ± 1.2 | 8.65 ± 4 | 4.38 ± 0.77
TCCAAG | 1.77 ± 1.2 | 4.8 ± 1.6 | 2.34 ± 1.2
CCGATG | – | 1.14 ± 0.71 | –
CCCACT | 1.27 ± 0.14 | 2.79 ± 0.067 | 1.87 ± 1.1
TACATT | 5.11 ± 0.79 | 7.56 ± 3.7 | 3.85 ± 1.4
TCCTTT | 4.6 ± 0.8 | 6.89 ± 2.9 | 3.7 ± 1.8
AACTGA | 1.88 ± 0.34 | 3.9 ± 0.84 | 2.11 ± 1.8
TTGTAC | 4.71 ± 1.3 | 7.05 ± 2.9 | 3.78 ± 0.42
CTCATC | 4.57 ± 0.43 | 6.8 ± 2.4 | 3.63 ± 1
TCCTGA | 4.19 ± 0.42 | 6.6 ± 2.5 | 3.23 ± 0.83
TGACAA | 3.72 ± 0.47 | 4.23 ± 1.4 | 3.11 ± 2.1
AGCTTT | 2.71 ± 0.49 | 4.09 ± 1.6 | 2.79 ± 1.2
CCTGGT | – | 2.47 ± 0.83 | –
TAGGGA | – | – | 0.803 ± 0.65
ACCAAA | 3.55 ± 0.63 | 4.37 ± 0.92 | 2.83 ± 2.3

Sequence | relative kcat/Km [1] | relative kcat/Km [2] | relative kcat/Km [3]
GGCGAA | 2.86 ± 0.39 | 3.85 ± 1.4 | 2.38 ± 1.1
TTTTTA | 2.58 ± 0.21 | 3.44 ± 0.81 | 3.12 ± 2.4
CCGTAT | 4.32 ± 0.66 | 5.94 ± 2.6 | 3.19 ± 0.25
ATCCGG | 0.394 ± 0.063 | 0.881 ± 0.16 | –
AGCCAT | 3.08 ± 0.86 | 4.77 ± 2 | 3.54 ± 1.2
TTGCGA | 1.53 ± 0.44 | 1.91 ± 0.14 | 1.1 ± 0.36
TAATAA | 4.41 ± 0.57 | 5.5 ± 2.2 | 3.59 ± 2
TAAGCC | 2.16 ± 0.87 | 1.67 ± 0.62 | 2.57 ± 0.66
ATACTT | 1.97 ± 0.58 | 2.62 ± 1.1 | 1.93 ± 1.3
GACAAG | 2.152 ± 0.02 | 4.06 ± 0.99 | 2 ± 1.4
GGATAT | 2.63 ± 0.49 | 3.4 ± 1.9 | 1.83 ± 0.13
CACTTT | 4.55 ± 0.76 | 6.22 ± 2.4 | 3.33 ± 1.1
GGACGG | – | 0.782 ± 0.17 | –
TCCCTA | 3.63 ± 0.34 | 4.34 ± 1.6 | 3.22 ± 1.7
CTGAAG | – | 2.05 ± 0.18 | –
TTCATC | 5.94 ± 0.79 | 8.86 ± 3.8 | 4.42 ± 1.8
GCTAGG | – | 0.775 ± 0.23 | 1.3 ± 0.58
TGACTT | 2.77 ± 0.65 | 3.33 ± 1.3 | 1.97 ± 0.23
TGCAAT | 1.18 ± 0.72 | 1.9 ± 0.94 | 0.917 ± 0.7
GCCTAC | 4.5 ± 0.39 | 6.1 ± 2.4 | 3.67 ± 1.2
TCACAT | 4.18 ± 0.55 | 6.08 ± 2.7 | 3.6 ± 1.2
CTGCGG | 0.228 ± 0.042 | 0.674 ± 0.39 | –
GCGTCC | 1.73 ± 0.52 | 2.64 ± 0.41 | 1.32 ± 0.099
ACCATA | 2.2 ± 0.51 | 3.64 ± 0.82 | 2.8 ± 1.8
GTCTGA | 4.82 ± 1.2 | 6.97 ± 2.6 | 3.86 ± 1.8
